Reference: PubChem BioAssay (NCATS)
Inconclusive results are not listed. Calls of active or inactive are those of the source. Unless noted, the call rests on the fitted dose curve; in most records, active means well fitted curve in the direction sought with a large enough effect; inconclusive means small, poorly fitted or top-dose-only effect, or another doubt; inactive means no such curve, though single readings can be large; an effect the other way counts as inactive or inconclusive.

Columns and labels:
CRL-7250 = normal cell line; assay: qHTS assay to identify novel small-molecules to repurpose for Merkel cell carcinoma treatment (AID 1296009); conditions: MCC and control cell lines, CellTiter-Glo viability, 72 h; series mostly up to 92 µM; further: nearly all actives have a fitted effect of over 60% in size
Procedure, shortened: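 Cells exposed to NPC (8-point) and MIPE (11-point) compound dilutions for 72 hr at 37 degree celsius; viability read by CellTiter-Glo luminescence, normalized to no-cell and DMSO in-plate controls.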

[1] = P-glycoprotein substrates identified in KB-8-5-11 adenocarcinoma cell line, qHTS therapeutic library screen (AID 1346987); further: on the % scale 0 is the no-effect control and ±100 the full control effect; nearly all actives have a fitted effect of over 65% in size
Procedure, shortened: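 KB-8-5-11: colchicine-selected sub-line of KB-3-1 over-expressing P-gp; assay medium lacked colchicine. 72 h drug exposure at 37 degree C, CellTiter-Glo.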

[2] = target: Cytochrome P450 2D6 (Homo sapiens) (UniProt P10635); assay: Cytochrome P450 family 2 subfamily D member 6 (CYP2D6) small molecule antagonists: luciferase biochemical (cell-free) qHTS assay (AID 1645840; active means well fitted curve in the direction sought with a large enough effect in the repeat runs; an effect the other way counts as inactive or inconclusive; further: on the % scale 0 is the no-effect control and ±100 the full control effect; nearly all actives have a fitted effect of over 55% in size)
Chain of Cytochrome P450 2D6 (Homo sapiens) (P10635 whole entry, looked up): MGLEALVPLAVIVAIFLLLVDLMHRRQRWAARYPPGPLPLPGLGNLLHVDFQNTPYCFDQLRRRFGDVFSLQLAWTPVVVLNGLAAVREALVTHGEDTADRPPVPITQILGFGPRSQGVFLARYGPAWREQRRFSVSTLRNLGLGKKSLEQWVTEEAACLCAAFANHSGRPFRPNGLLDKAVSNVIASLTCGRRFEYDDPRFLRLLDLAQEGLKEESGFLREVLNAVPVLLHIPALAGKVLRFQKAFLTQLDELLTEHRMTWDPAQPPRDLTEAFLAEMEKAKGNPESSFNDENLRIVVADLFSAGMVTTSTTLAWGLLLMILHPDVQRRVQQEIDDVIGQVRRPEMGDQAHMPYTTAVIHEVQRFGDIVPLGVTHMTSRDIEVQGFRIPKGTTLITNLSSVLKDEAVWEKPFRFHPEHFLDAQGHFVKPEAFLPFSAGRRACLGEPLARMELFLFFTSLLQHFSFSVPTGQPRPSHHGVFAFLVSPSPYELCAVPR
Procedure, shortened: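 P450-Glo luminescent screen: recombinant CYP2D6 enzyme–proluciferin substrate mix preincubated with compound 10 min at room temperature, then NADPH regeneration added for 1 h at room temperature. Detection reagent added for 20 min; luciferin light read as relative luminescence units.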

[3] = target: Cytochrome P450 3A4 (Homo sapiens) (UniProt P08684); assay: Cytochrome P450 family 3 subfamily A member 4 (CYP3A4) small molecule antagonists: luciferase qHTS assay (AID 1645841; active means well fitted curve in the direction sought with a large enough effect in the repeat runs; an effect the other way counts as inactive or inconclusive; further: nearly all actives have a fitted effect of over 45% in size)
Chain of Cytochrome P450 3A4 (Homo sapiens) (P08684 whole entry, looked up): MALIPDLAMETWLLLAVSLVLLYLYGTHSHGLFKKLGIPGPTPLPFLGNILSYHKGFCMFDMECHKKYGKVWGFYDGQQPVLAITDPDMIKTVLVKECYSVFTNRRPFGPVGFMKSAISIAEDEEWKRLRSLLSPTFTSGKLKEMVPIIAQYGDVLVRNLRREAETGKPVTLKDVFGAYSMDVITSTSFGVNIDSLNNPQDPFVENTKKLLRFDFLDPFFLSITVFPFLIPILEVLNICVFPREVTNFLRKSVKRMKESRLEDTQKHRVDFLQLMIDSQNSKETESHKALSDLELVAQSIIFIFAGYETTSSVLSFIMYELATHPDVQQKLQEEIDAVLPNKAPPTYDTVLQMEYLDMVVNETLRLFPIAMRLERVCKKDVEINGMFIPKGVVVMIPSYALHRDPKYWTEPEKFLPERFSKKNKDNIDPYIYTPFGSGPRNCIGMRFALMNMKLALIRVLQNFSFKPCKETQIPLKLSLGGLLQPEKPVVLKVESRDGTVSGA
Procedure, shortened: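 P450-Glo CYP3A4 enzyme with proluciferin substrate was preincubated with DMSO-dissolved compounds for 10 min at room temperature. NADPH regeneration solution started a 1 h reaction. Detection reagent stopped it, and luminescence was read after 20 min.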

[4] = target: Cytochrome P450 2C9 (Homo sapiens) (UniProt P11712); assay: Cytochrome P450 family 2 subfamily C member 9 (CYP2C9) small molecule antagonists: luciferase biochemical (cell-free) qHTS assay (AID 1645842; active means well fitted curve in the direction sought with a large enough effect in the repeat runs; an effect the other way counts as inactive or inconclusive; further: on the % scale 0 is the no-effect control and ±100 the full control effect; nearly all actives have a fitted effect of over 55% in size)
Chain of Cytochrome P450 2C9 (Homo sapiens) (P11712 whole entry, looked up): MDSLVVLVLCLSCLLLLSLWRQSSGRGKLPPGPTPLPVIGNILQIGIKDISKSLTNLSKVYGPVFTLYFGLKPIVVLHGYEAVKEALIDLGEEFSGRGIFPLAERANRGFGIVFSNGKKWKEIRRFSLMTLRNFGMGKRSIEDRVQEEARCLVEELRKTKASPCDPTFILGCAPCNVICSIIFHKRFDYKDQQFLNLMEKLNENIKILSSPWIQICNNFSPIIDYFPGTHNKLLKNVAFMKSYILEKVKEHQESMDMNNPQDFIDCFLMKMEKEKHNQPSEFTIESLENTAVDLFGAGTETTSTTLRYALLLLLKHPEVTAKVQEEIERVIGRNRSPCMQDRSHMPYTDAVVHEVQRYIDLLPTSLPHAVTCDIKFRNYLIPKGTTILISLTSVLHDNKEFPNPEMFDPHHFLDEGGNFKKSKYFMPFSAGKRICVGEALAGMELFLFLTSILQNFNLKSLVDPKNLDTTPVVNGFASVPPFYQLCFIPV
Procedure, shortened: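 Luminescence, after 20 min with luciferin detection reagent, reflected CYP2C9 turnover during a 1 h NADPH-driven reaction at 37C. Enzyme-substrate mix contained 0.4% bovine serum albumin and was preincubated with compound 10 min at room temperature.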

KB-3-1 = assay: Cytotoxic Profiling of Annotated Libraries Using Quantitative High-Throughput Screening (AID 1296008); conditions: Five cell lines viability, CellTiter-Glo ATP luminescence, 48-72 h; max response: hits give low values; further: on the % scale 0 is the no-effect control and ±100 the full control effect; nearly all actives have a fitted effect of over 60% in size
Procedure, shortened: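 Compounds were pin-transferred onto cells and incubated 48 or 72 hr at 37 degree Celsius, 95% humidity. CellTiter-Glo was added, plates sat 10 min at room temperature, then ATP-coupled luminescence was imaged as the viability read-out.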

astro = assay: Drug repurposing screens with cells derived from glioblastoma tumor samples (AID 1345199); conditions: viability, ATP luminescence, 48 h; series mostly up to 45.9 µM; further: on the % scale 0 is the no-effect control and ±100 the full control effect; nearly all actives have a fitted effect of over 40% in size
Procedure, shortened: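 Four patient lines of CD133+ GBM neurospheres were screened at several concentrations; hits were retested in those lines plus three slower-growing GBM lines, using 48-hour treatment and ATP-based viability.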

[5] = target: Luciferin 4-monooxygenase (Photinus pyralis) (UniProt P08659); assay: Biochemical firefly luciferase enzyme assay for NPC (AID 624030);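 further: purified P. pyralis luciferase at 10 nM with luciferin and ATP substrate; 0% = DMSO and -100% = full luciferase inhibition by PTC124 control; nearly all actives have a fitted effect of over 70% in size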
Chain of Luciferin 4-monooxygenase (Photinus pyralis) (P08659 whole entry, looked up): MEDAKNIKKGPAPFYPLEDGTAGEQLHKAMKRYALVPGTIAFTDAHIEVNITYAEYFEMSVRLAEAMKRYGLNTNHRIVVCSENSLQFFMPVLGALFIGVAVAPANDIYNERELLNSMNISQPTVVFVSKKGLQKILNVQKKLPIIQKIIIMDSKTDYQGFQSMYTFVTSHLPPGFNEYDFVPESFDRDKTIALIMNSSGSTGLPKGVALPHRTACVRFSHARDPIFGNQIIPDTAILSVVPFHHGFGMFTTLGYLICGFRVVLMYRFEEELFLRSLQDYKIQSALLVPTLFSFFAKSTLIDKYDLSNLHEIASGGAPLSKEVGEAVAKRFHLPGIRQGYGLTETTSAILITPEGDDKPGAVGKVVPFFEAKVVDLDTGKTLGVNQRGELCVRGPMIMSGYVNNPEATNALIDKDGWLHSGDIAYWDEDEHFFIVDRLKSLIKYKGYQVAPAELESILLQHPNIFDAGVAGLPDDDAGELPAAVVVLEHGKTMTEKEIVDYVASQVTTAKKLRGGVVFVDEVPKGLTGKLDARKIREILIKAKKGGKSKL
Procedure, shortened: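 Counter-screen for direct inhibition of the luciferase enzyme by approved-drug library compounds, run at 10 nM enzyme in 50 mM Tris acetate (final). Luminescence was read within 5 min of enzyme-buffer addition and normalized to PTC124 versus DMSO (0%).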

[6] = qHTS Assay for Identifying Gametocytocidal Compounds (AID 743244);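 further: on the % scale 0 is the no-effect control and ±100 the full control effect; actives lower the fluorescent signal which means gametocytes are killed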; conditions: P. falciparum 3D7 stage III-V gametocytes, alamarBlue, 72 h; max response: hits give low values
Procedure, shortened: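 Stage III-V P. falciparum 3D7 gametocytes, 20,000 per well, were exposed to compounds for 72 h at 37C, 5% CO2. AlamarBlue was then added for 24 h and viability was read as fluorescence at Ex 525/Em 598 nm.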

CCC(O)C(C)C1CCC(C(C)C(=O)O)O1 (stereo unspecified)
inactive: Potency (CRL-7250)

CCCCNC(C)(C)[P+](=O)O
inactive: Potency [1] | Potency [2] | outcome [3] | Potency [4] | max response (KB-3-1) 5.36% | Potency (astro)

CC(N)Cc1ccc2c(c1)OCO2 (stereo unspecified)
inactive: Potency [5] | Potency [1] | max response (KB-3-1) -15.3% | Potency (astro)

COc1cc(C[C@H](C)N)c(OC)cc1Br
inactive: Potency [5] | max response [6] -8.52% | Potency [1] | max response (KB-3-1) -6.95% | Potency (astro)
